Here are results for 18 compounds from PubChem BioAssay (NCATS).

Inconclusive results are not listed. The source made the active and inactive calls. Unless noted, calls come from the whole dose curve.

Test [1] in a line: qHTS profiling for inhibitors of Plasmodium falciparum (3D7) proliferation (AID 743322).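 Note: infected erythrocytes exposed to compound for 72 h before lysis; 100% = DMSO vehicle wells and 0% = 0.29 µM artemisinin.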 The conditions noted are these: P. falciparum 3D7 proliferation; at 28.7 µM (top of the series). In short, it runs like this: (§1)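 Erythrocytes infected with P. falciparum (0.3% parasitemia, 2.5% hematocrit) incubated with compounds 72 h at 37 C, 5% CO2. Lysis with saponin/Triton buffer containing SYBR Green I, overnight at room temperature in the dark; DNA fluorescence (485/535 nm) normalised to 0.29 uM artemisinin and DMSO.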

A short description of test [2]: qHTS profiling for inhibitors of Plasmodium falciparum (DD2) proliferation (AID 743323; call rule not given here). The conditions noted are these: lower = more inhibition; at 28.7 µM (top of the series). The method in brief:
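P. falciparum Dd2-infected erythrocytes (0.3% parasitemia, 2.5% hematocrit) exposed 72 h at 37 C, 5% CO2. Lysis with SYBR Green, overnight at room temperature, fluorescence 485/535 nm; normalized to 0.29 uM artemisinin and DMSO.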
(In general: Quantitative high-throughput screening tests each substance at several concentrations.)

Test [3] is described as follows: qHTS profiling for inhibitors of Plasmodium falciparum (HB3) proliferation (AID 743324; active = well fitted curve in the direction sought with a large enough effect; an effect the other way counts as inactive or inconclusive;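 note: 100% = DMSO vehicle wells and 0% = artemisinin-treated control wells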). The conditions noted are these: Plasmodium falciparum HB3 blood-stage proliferation; at 28.7 µM (top of the series). The method in brief:
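P. falciparum HB3 grown in erythrocytes (0.3% parasitemia, 2.5% hematocrit final) with compound for 72 h at 37 C, 5% CO2. Parasite DNA detected by SYBR Green after saponin/triton lysis overnight; normalized to 0.29 uM artemisinin and DMSO.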

A short description of test [4]: qHTS profiling of the MIPE4 collection as inhibitors of Plasmodium falciparum (3D7) proliferation (AID 743344; call rule not given here;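 note: scaled between DMSO vehicle wells and 0.29 µM artemisinin as full inhibition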). The conditions noted are these: P. falciparum 3D7 in erythrocytes, SYBR Green DNA fluorescence, 72 h; at 28.5 µM (top of the series) unless noted. In short, it runs like this:
as §1

The nature of test [5]: qHTS profiling of the MIPE4 collection as inhibitors of Plasmodium falciparum (DD2) proliferation (AID 743345; call rule not given here). Particulars: P. falciparum Dd2 in erythrocytes, SYBR Green DNA, 72 h; at 28.5 µM (top of the series) unless noted. In short, it runs like this:
as §1

Test [6] can be described thus: qHTS profiling of the MIPE4 collection as inhibitors of Plasmodium falciparum (HB3) proliferation (AID 743347; call rule not given here;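 note: plate controls were DMSO vehicle wells for no effect and artemisinin wells for full effect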). Particulars: P. falciparum HB3 in erythrocytes, SYBR Green DNA, 72 h; at 28.5 µM (top of the series) unless noted. In short, it runs like this: as §1
The nature of test [7]: qHTS for Inhibitors of the Functional Ribonucleoprotein Complex (vRNP) of Lassa (LASV) Arenavirus: LASV Primary Screen - GLuc reporter signal (AID 1347082; calls by dose curve; tested in HEK293 reporter line; note: nearly all actives have a fitted effect of over 60% in size; note: potency is the fitted concentration of half-maximal effect; for activity change, negative = inhibition: % is set by controls: 0 for no effect and ±100 for the full control effect).
Test [8] is described as follows: qHTS for Inhibitors of the Functional Ribonucleoprotein Complex (vRNP) of Lassa (LASV) Arenavirus: Viability assay - alamar blue signal for LASV Primary Screen (AID 1347083; calls by dose curve; tested in HEK293 reporter line; note: nearly all actives have a fitted effect of over 80% in size; note: potency is the fitted concentration of half-maximal effect).
The nature of test [9]: qHTS for Inhibitors of the Functional Ribonucleoprotein Complex (vRNP) of Lymphocytic Choriomeningitis Arenaviruses (LCMV): Viability assay - alamar blue signal for LCMV Primary Screen (AID 1347085; calls by dose curve; tested in HEK293 reporter line; note: nearly all actives have a fitted effect of over 80% in size; note: potency is the fitted concentration of half-maximal effect).
Test [10] addresses Nucleoprotein (Lymphocytic choriomeningitis virus (strain Armstrong)) (UniProt P09992). The experiment in a line: qHTS for Inhibitors of the Functional Ribonucleoprotein Complex (vRNP) of Lymphocytic Choriomeningitis Arenaviruses (LCMV): LCMV Primary Screen - GLuc reporter signal (AID 1347086). Note: % is set by controls: 0 for no effect and ±100 for the full control effect; nearly all actives have a fitted effect of over 70% in size.
For test [11], the target named is Bile acid receptor (Homo sapiens) (UniProt Q96RI1). The experiment in a line: qHTS assay for small molecule agonists of farnesoid X receptor signaling (AID 588527).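 Note: 0% = vehicle basal and 100% = reference agonist.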 The conditions noted are these: HEK293T FXR-UAS-bla, beta-lactamase ratio, 16 h; activation: stronger effect = higher value. The method in brief: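 FXR-UAS-bla HEK293T cells (10% dialyzed FBS) preincubated 5-7 h at 37 C, then compounds at up to 92 uM for 16 h at 37 C. CCF4 beta-lactamase read-out after 2 h RT. Normalized to chenodeoxycholic acid (100 uM) and DMSO; Hill fit gave EC50 and efficacy.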

Test [12] addresses Peroxisome proliferator-activated receptor delta (Homo sapiens) (UniProt Q03181). The experiment in a line: qHTS assay for small molecule agonists of peroxisome proliferator-activated receptor delta signaling (AID 588534).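 Note: 0% = DMSO basal wells and 100% = positive control agonist at 10 µM.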 The method in brief:
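Cell-based beta-lactamase reporter assay run in agonist mode: cells seeded and incubated 5 hrs at 37 C, compounds added and incubated 18 hrs at 37 C. CCF4 dye fluorescence read after 2 hrs at RT; EC50 and efficacy from Hill fits.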

Test [13] is described as follows: Cytotoxicity counterscreen for inhibitors of SARS-CoV-2 cell entry (AID 1645845). Note: % is set by controls: 0 for no effect and ±100 for the full control effect; nearly all actives have a fitted effect of over 50% in size. In short, it runs like this: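 HEK293-ACE2 cells (Expi293F stably expressing human ACE2) seeded overnight, then compound for 1 h plus 48 h at 37C. Viability as ATP content by luminescence; normalized to wells with cells and media-only wells.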
Test [14] can be described thus: Primary qHTS to identify inhibitors of SARS-CoV-2 cell entry (AID 1645846). Note: nearly all actives have a fitted effect of over 45% in size. Note: potency is the fitted concentration of half-maximal effect. The conditions noted are these: activity change, negative = inhibition: at 57.1 µM (top of the series) unless noted. In short, it runs like this: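 Entry measured by luciferase signal 48 h after adding SARS-CoV-2-S pseudotyped MLV particles to HEK293-ACE2 cells preincubated 1 h with compounds. Normalisation: bald particles and spike particles.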

A short description of test [15]: Validation screen for inhibitors of Lassa infection (AID 463096). Note: % is set by controls: 0 for no effect and ±100 for the full control effect.
Test [16] in a line: Inducers of the Endoplasmic Reticulum Stress Response (ERSR) in human glioma: Validation (AID 504836; active = well fitted curve in the direction sought with a large enough effect; an effect the other way counts as inactive or inconclusive; note: 0% is about no effect). The method in brief: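 Stably transfected U87-MG glioma cells carrying a GRP78-based luciferase sensor; 16 h compound incubation. Luminescence end-point read 10 min after Bright-Glo addition at room temperature.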
A short description of test [17]: Primary qHTS for Huh7 cytotoxicity: counterscreen for inhibitors of MERS-S pseudotyped particle cell entry (AID 1479147). Particulars: outcome: dose series up to 57.1 µM unless noted.
Test [18] is described as follows: Primary qHTS for Vero E6 cytotoxicity: counterscreen for inhibitors of SARS-S pseudo-typed particle cell entry (AID 1479150). The conditions noted are these: outcome: dose series up to 57.1 µM unless noted.
For test [19], the target named is Cytochrome P450 2C9 (Homo sapiens) (UniProt P11712). The experiment in a line: qHTS Assay for Inhibitors and Substrates of Cytochrome P450 2C9 (AID 883; active = well fitted curve in the direction sought with a large enough effect; an effect the other way counts as inactive or inconclusive; note: potency is the fitted concentration of half-maximal effect; nearly all actives have a fitted effect of over 60% in size). The method in brief:
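Signal: luciferase luminescence reporting luciferin produced by CYP2C9. Conditions: 10nM enzyme, Luciferin-H 100uM at KM, 25mM KPO4, 37C, 60 min NADPH-driven reaction. Reference: 57uM sulphaphenazole as 100% inhibition.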

The target of test [20] is Cytochrome P450 3A4 (Homo sapiens) (UniProt P08684). The experiment in a line: qHTS Assay for Inhibitors and Substrates of Cytochrome P450 3A4 (AID 884; active = well fitted curve in the direction sought with a large enough effect; an effect the other way counts as inactive or inconclusive; note: nearly all actives have a fitted effect of over 50% in size; note: potency is the fitted concentration of half-maximal effect; for activity change, negative = inhibition: % is set by controls: 0 for no effect and ±100 for the full control effect). In short, it runs like this: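 20 nM human CYP3A4 with 25 uM Luciferin-PPXE (at KM) in 200 mM KPO4, preincubated 10 min with compound; NADPH regeneration started a 60 min RT reaction. Luciferin detected by luminescence, normalized to 57 uM ketoconazole as full inhibition.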

Test [21] shares this target. The experiment in a line: qHTS Assay for Activators of Cytochrome P450 3A4 (AID 885; active = well fitted curve in the direction sought with a large enough effect; an effect the other way counts as inactive or inconclusive; note: nearly all actives have a fitted effect of over 65% in size). In short, it runs like this: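 Human CYP3A4 (20 nM) with Luciferin-PPXE at 25 uM (its KM) in 200 mM KPO4; 10 min compound preincubation, then NADPH regeneration and 60 min reaction at RT. Luciferin read by luminescence; normalized to 57 uM ketoconazole full inhibition.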
Test [22] has as its target Cytochrome P450 2D6 (Homo sapiens) (UniProt P10635). The experiment in a line: qHTS Assay for Inhibitors and Substrates of Cytochrome P450 2D6 (AID 891; active = well fitted curve in the direction sought with a large enough effect; an effect the other way counts as inactive or inconclusive; note: potency is the fitted concentration of half-maximal effect; nearly all actives have a fitted effect of over 60% in size). In short, it runs like this: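 Human CYP2D6 (5 nM) with 30 uM Luciferin-ME EGE (at Km) in 100 mM KPO4, compound preincubated 10 min, then NADPH regeneration system for 60 min at room temperature. Luciferin read by luminescence; normalized to 1.43 uM quinidine.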

In test [23] the target is Cytochrome P450 2C19 (Homo sapiens) (UniProt P33261). The experiment in a line: qHTS Assay for Inhibitors and Substrates of Cytochrome P450 2C19 (AID 899; active = well fitted curve in the direction sought with a large enough effect; an effect the other way counts as inactive or inconclusive; note: potency is the fitted concentration of half-maximal effect; nearly all actives have a fitted effect of over 60% in size). In short, it runs like this: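 Signal comes from luciferase acting on luciferin released by CYP2C19-mediated hydroxylation of Luciferin-H EGE, 10uM (KM). Assay mix: 5nM enzyme, 50mM KPO4; 60 min at 37C with NADPH regeneration. Data normalized against 57uM ketoconazole.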
Sequence of Cytochrome P450 2C19 (Homo sapiens) (P33261 whole entry, looked up): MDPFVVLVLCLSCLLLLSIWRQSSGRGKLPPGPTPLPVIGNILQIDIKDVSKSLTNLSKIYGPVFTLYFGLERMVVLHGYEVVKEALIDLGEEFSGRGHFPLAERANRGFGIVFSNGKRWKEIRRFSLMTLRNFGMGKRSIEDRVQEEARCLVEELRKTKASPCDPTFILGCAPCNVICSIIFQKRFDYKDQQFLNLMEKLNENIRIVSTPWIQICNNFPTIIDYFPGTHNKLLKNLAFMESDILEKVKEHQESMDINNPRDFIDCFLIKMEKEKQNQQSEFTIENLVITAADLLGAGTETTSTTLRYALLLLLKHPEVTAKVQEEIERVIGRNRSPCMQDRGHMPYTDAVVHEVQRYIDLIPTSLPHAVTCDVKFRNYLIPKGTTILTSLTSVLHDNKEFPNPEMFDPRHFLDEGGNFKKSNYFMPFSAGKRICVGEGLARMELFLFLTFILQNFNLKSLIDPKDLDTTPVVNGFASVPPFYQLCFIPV

Sequence of Cytochrome P450 3A4 (Homo sapiens) (P08684 whole entry, looked up): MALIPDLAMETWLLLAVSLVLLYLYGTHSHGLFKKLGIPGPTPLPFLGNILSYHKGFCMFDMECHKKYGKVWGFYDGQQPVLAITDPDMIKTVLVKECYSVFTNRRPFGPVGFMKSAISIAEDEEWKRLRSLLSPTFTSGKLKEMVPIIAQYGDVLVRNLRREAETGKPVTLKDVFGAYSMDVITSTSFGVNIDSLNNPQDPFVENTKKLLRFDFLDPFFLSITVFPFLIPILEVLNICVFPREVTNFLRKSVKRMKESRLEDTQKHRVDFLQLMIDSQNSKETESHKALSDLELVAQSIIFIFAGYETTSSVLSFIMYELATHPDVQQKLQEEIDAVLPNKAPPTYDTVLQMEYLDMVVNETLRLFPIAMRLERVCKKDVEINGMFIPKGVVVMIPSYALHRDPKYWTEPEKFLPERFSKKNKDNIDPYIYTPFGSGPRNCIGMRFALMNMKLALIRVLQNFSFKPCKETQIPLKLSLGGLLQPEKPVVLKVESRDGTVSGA
Sequence of Nucleoprotein (Lymphocytic choriomeningitis virus (strain Armstrong)) (P09992 whole entry, looked up): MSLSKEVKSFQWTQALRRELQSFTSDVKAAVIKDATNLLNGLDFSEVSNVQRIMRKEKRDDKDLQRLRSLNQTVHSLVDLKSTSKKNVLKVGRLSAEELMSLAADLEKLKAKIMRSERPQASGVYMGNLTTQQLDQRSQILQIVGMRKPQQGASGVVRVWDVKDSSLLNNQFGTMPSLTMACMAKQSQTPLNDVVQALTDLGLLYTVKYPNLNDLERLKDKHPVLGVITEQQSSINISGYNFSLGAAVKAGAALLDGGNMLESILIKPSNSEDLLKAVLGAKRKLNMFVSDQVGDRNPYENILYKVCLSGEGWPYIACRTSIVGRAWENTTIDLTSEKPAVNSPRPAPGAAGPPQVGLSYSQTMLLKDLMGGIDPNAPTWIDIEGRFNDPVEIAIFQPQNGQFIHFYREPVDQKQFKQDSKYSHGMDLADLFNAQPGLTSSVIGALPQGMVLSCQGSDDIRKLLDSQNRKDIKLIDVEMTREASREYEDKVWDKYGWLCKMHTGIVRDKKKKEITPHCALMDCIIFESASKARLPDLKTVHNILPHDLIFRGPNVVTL
Sequence of Peroxisome proliferator-activated receptor delta (Homo sapiens) (Q03181 whole entry, looked up): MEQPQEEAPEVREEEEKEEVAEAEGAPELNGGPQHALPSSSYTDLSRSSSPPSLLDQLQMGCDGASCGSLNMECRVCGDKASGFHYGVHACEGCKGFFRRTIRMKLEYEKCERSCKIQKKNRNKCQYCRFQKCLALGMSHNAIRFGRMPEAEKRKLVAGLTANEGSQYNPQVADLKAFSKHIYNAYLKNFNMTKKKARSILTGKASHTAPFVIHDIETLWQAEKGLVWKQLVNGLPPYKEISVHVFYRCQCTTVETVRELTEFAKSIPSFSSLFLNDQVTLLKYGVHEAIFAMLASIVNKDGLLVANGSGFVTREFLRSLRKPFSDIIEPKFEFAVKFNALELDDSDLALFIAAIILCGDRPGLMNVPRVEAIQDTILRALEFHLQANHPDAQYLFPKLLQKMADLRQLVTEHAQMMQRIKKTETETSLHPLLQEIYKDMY
Sequence of Bile acid receptor (Homo sapiens) (Q96RI1 whole entry, looked up): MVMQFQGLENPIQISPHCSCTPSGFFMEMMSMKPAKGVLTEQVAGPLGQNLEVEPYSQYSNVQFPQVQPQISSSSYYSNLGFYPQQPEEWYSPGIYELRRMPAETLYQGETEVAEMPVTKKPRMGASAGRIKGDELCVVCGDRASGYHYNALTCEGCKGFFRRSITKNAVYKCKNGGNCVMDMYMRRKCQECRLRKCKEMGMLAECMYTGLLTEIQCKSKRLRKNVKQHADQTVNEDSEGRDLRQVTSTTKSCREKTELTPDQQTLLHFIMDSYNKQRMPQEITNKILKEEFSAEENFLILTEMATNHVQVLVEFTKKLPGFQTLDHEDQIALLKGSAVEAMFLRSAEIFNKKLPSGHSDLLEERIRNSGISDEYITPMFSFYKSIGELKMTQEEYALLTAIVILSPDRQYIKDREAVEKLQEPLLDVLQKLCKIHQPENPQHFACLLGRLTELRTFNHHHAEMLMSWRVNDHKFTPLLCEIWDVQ
Sequence of Cytochrome P450 2D6 (Homo sapiens) (P10635 whole entry, looked up): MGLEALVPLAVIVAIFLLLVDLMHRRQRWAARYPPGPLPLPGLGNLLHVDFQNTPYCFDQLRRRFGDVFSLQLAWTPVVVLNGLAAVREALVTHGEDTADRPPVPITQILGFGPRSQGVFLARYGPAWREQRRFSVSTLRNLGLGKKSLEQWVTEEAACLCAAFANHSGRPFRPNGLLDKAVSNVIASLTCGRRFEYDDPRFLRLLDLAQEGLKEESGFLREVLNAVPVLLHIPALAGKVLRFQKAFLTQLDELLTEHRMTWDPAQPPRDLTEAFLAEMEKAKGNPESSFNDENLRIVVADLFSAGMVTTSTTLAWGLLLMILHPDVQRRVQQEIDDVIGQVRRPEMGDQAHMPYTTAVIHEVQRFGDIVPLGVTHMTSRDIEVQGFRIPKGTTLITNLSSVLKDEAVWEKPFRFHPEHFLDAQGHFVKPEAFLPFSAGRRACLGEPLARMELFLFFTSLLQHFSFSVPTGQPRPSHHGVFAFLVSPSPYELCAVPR
Sequence of Cytochrome P450 2C9 (Homo sapiens) (P11712 whole entry, looked up): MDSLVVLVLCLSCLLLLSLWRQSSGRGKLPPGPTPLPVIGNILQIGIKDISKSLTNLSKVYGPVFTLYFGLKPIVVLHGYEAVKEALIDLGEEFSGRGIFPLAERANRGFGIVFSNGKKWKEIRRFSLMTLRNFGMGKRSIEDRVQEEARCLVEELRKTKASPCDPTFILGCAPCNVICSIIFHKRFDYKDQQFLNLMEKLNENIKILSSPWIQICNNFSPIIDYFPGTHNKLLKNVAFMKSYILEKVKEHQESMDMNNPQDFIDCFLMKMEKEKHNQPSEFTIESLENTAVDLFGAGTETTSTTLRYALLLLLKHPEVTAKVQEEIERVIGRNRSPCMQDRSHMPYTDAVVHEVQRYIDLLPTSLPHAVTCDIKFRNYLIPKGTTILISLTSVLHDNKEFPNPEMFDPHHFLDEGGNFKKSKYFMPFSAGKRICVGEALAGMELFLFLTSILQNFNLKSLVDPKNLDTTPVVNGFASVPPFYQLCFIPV

In the case of `CC(=O)N(O)CCCP(=O)(O)O`, the remaining parasite growth % (stronger effect = lower value) in test [1] came to 13.5%. Also, in test [2], the activity, percent of control came to 10.8%. In addition, in test [3], the remaining proliferation (% of control), lower = more inhibition amounted to 8.45%. The same compound came in with a parasite growth, % of DMSO control in test [4] of 13.6%. Besides, the parasite growth remaining, % of DMSO control (lower = more inhibition) in test [5] was determined as 18.6%. In test [6], this compound displayed a growth, % of control of 13%. Further, the Potency entry in [7], in test [8], in test [9] and in test [10] was “inactive” each time.
For `COCCOCCOCCOC`, the activation in test [11] was 4.16% (inactive). Also, the Potency entry in [7], in [8], in [9] and in test [10] was “inactive” each time.
`C=CCCCCCCCCCCCC`: the Potency entry in test [12], in test [7], in test [8], in test [9] and in test [10] was “inactive” each time.
On to `CCCCCCCCCCCCCc1ccccc1`, for which the activation in test [11] was -1.99% (inactive). Also, the Potency entry in test [7], in test [8], in test [9] and in test [10] was “inactive” each time.
As to `CC(=O)/C=C/C1C(C)=CCCC1(C)C` (configuration not stated), the activation in test [11] is 2.64% (inactive). In addition, the Potency entry in test [12], in test [7], in test [8], in [9] and in test [10] was “inactive” each time.
`O=C(O)c1cc(O)c2ccccc2c1O`: the activation in [11] was 1.64% (inactive). Moreover, the Potency result in test [7], in [8], in [9] and in test [10] was “inactive” each time.
As for `CC=O`, in [11], the activation was -1.84% (inactive). Also, the Potency result in test [12], in [7], in test [8], in test [9] and in [10] was “inactive” in each case.
With `O=C(C[C@@H]1NCCC[C@@H]1O)Cn1cnc2ccccc2c1=O`, the remaining parasite growth % (stronger effect = lower value) in test [1] was -0.414%. In [2], the activity, percent of control was -0.451%. Also, the remaining proliferation (% of control), lower = more inhibition in test [3] was -0.569%. Besides, the parasite growth, % of DMSO control in [4] was 4.79%. In test [5], the parasite growth remaining, % of DMSO control (lower = more inhibition) stood at 6.53%. The compound also came in with a growth, % of control in test [6] of 5.66%. The Potency result in [7], in test [8], in [9] and in [10] was “inactive” each time.
With `C[C@H](CCC(=O)O)[C@H]1CCC2C3CC[C@@H]4C[C@H](O)CC[C@]4(C)C3CC[C@@]21C` (some centres not stated), the parasite growth, % of DMSO control in test [4] stood at 97.3%. The Potency result in test [7], in test [8], in [9] and in test [10] was “inactive” each time.
For the compound `CCCCCC1CCC(=O)O1` (configuration not stated), the activation in [11] is 0.301% (inactive). In addition, the Potency result in test [12], in test [7], in [8], in [9] and in test [10] was “inactive” in each case.
Take `CC1=C(C(=O)Nc2cc3cn[nH]c3cc2F)C(c2ccc(Cl)cc2F)N=C(c2ccnc(Cl)c2)N1` (configuration not stated): the Potency entry in test [7], in test [8], in test [9] and in [13] was “inactive” each time.
Regarding `NC(=O)c1noc([C@H](CCCC2CCCCC2)CC(=O)NO)n1`, the Potency entry in test [7], in test [8], in [9] and in test [13] was “inactive” in each case. Moreover, in [14], the activity change, negative = inhibition is -13.6%.
`CN(C)CCCC1(c2ccc(F)cc2)OCc2cc(C#N)ccc21` (configuration not stated): the Potency result in [15], in [7], in test [8], in test [9] and in [13] was “inactive” in each case. For the same compound, the outcome in test [16], in test [17] and in test [18] was inactive.
For `CC(C)n1cnc2c(NCCCCCCNC(=O)OC(C)(C)C)nc(NCCO)nc21`, the Potency result in [7], in [8] and in test [9] was “inactive” throughout. Also, the Potency in test [14] was 28200 nM (active).
For the compound `COc1c2ccoc2cc2oc(=O)ccc12`, the Potency in test [19] is 5010 nM (active); in test [20], 10000 nM (active); in [22], 2000 nM (active); in test [23], 3160 nM (active). Besides, the Potency entry in test [21], in [7], in test [8], in test [9] and in test [10] was “inactive” throughout.
For `Cc1cccc2c1CC[C@H](CN1CCC(c3c(Cl)cccc3Cl)CC1)C[C@@H]2O`, the parasite growth remaining, % of DMSO control (lower = more inhibition) in test [5] was found to be 25.2%. Moreover, the Potency entry in test [7], in test [8], in test [9] and in [10] was “inactive” throughout.
Regarding `O=CN1CCCCC1C1CC[C@H]2CCCCN2C1` (some centres not stated), the Potency entry in test [20], in [7], in test [8], in [9] and in [10] was “inactive” each time.
As for `CC(C)n1nc(-c2ccc3oc(N)nc3c2)c2c(N)ncnc21`, the Potency is 2.4 nM (active) in [7], 1.9 nM (active) in test [8] and 3.1 nM (active) in [9]. Further, in [14], the activity change, negative = inhibition was -61%.
